# Reference: PubChem BioAssay (NCATS)
# “And” between values parts separate entries of the source, which are not always exact repeats. Equal entries are not always repeated. Results filed as inconclusive are left out. The source made the active and inactive calls. Calls come from the whole dose curve; as a rule, active = well fitted curve in the direction sought with a large enough effect; inconclusive = small, poorly fitted or top-dose-only effect, or another doubt; inactive = no such curve, though single readings can be large; an effect the other way counts as inactive or inconclusive.
# Columns and labels:
# [1] = qHTS of pediatric cancer cell lines to identify multiple opportunities for drug repurposing: Confirmatory screen for A673 cells (AID 1347110);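 note: cells exposed to compound for 48 h before the viability read; nearly all actives have a fitted effect of over 65% in size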
# Method in brief: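 Viability was read as ATP luminescence (CellTiter-Glo) after 48 h of compound exposure at 37 C in A673 cells seeded at 500-1,000/well. Titrations reached 46 uM final, with 11 points in the confirmatory screen. Concentration-response curves were fitted directly.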
# [2] = qHTS of pediatric cancer cell lines to identify multiple opportunities for drug repurposing: Confirmatory screen for SK-N-MC cells (AID 1347111);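 note: cells exposed to compound for 48 h before the readout; nearly all actives have a fitted effect of over 70% in size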
# Excerpt: Drug repurposing or repositioning has been offered as a strategy for drug development in oncology programs. This approach has special potential for childhood cancers and other rare or orphan diseases, where the expected return on new drug development has been a disincentive to pharmaceuticals.
# In this project we exploit the poly-pharmacology of drugs to discover new indications via phenotypic screening of a panel of 19 well-characterized cell lines derived from solid tumors seen in children and adolescents. The goal is to identify approved drugs with previously unrecognized anticancer properties that has the potential to reveal new mechanisms and biological processes involved in carcinogenesis or drug resistance. We employed a titration-based paradigm (quantitative high-throughput screening or qHTS), where all compounds were tested at multiple concentrations for their effect on cell viability. Concentration-response curves (CRCs) were derived directly from the primary screen, and both potency and efficacy values were used to identify compounds with robust bioactivity profiles. We screened the NIH Chemical Genomics Center (NCGC) Pharmaceutical Collection (NPC) and Mechanism Interrogation Plate (MIPE) small molecule collections of approved and investigational compounds against these cell lines; and measured metabolically active cells after 48 hours of compound treatment as a proxy for cell viability.
# Assay Submitter: Nathalia J. Martinez, National Center for Advancing Translational Sciences, National Institutes of Health, Rockville, MD, USA; email: natalia.martinez@nih.gov
# [1] Shen, M et al. Quantitative high-throughput phenotypic screening of pediatric cancer cell lines identifies multiple opportunities for drug repurposing. Oncotarget 2017 Dec 19;9(4):4758-4772. PMID 29435139.
# The cells were obtained from University of North Carolina (UNC), Pediatric Preclinical Testing Program (PPT), and Coriell Institute (CI).
# qHTS cell viability assay:
# Cells were assayed in growth media at a density of 500-1,000 cells/well. Five microliters of cells were dispensed into 1,536-well, white, solid-bottom, TC-treated plates (Greiner Bio One) using a multidrop dispenser and incubated at 37 degrees C, 5% CO2, under a humidified atmosphere for 5 hours. Twenty-three nanoliters of compounds and controls (neutral control DMSO or positive control bortezomib at final concentration of 2.3 µM) were subsequently transferred by Kalypsys pintool. For primary screens, the MIPE collection was tested at 11-point dilutions (final concentrations range from 0.78 nM to 46 µM) and the NPC collection at 8-point dilutions (final concentrations range from 0.59nM to 46 µM). Compounds tested in follow-up screens were assayed at 11-point dilutions. Cells were incubated for 48 hours, followed by addition of 3 uL of CellTiter-Glo (Promega). After a 15 min incubation at room temperature, samples were analyzed for luminescence intensity using a ViewLux High-throughput CCD imager equipped with clear filters.
# [3] = qHTS of pediatric cancer cell lines to identify multiple opportunities for drug repurposing: Confirmatory screen for BT-12 cells (AID 1347112); note: nearly all actives have a fitted effect of over 55% in size
# Method in brief: (§1)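 Viability after 48 h compound treatment at 37C, 500-1,000 cells/well, read as ATP luminescence with CellTiter-Glo. Primary screens used 11-point (MIPE, 0.78 nM-46 µM) or 8-point (NPC, 0.59 nM-46 µM) final concentrations; follow-up screens used 11-point dilutions.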
# [4] = qHTS of pediatric cancer cell lines to identify multiple opportunities for drug repurposing: Confirmatory screen for LAN-5 cells (AID 1347113); note: nearly all actives have a fitted effect of over 65% in size
# Method in brief: as §1
# [5] = qHTS of pediatric cancer cell lines to identify multiple opportunities for drug repurposing: Confirmatory screen for NB-EBc1 cells (AID 1347115);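 note: cells exposed to compound for 48 h before the viability read; nearly all actives have a fitted effect of over 45% in size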
# Method in brief: as §1
# [6] = qHTS of pediatric cancer cell lines to identify multiple opportunities for drug repurposing: Confirmatory screen for BT-37 cells (AID 1347117); note: nearly all actives have a fitted effect of over 55% in size
# Method in brief: as §1
# [7] = qHTS of pediatric cancer cell lines to identify multiple opportunities for drug repurposing: Confirmatory screen for TC32 cells (AID 1347118);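 note: cells exposed to compound for 48 h before the read; nearly all actives have a fitted effect of over 65% in size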
# Method in brief: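 TC32 cells, 500-1,000/well in growth medium, compound-treated 48 h at 37 °C; viability from CellTiter-Glo luminescence. Primary screen: MIPE 11-point (0.78 nM–46 µM final), NPC 8-point (0.59 nM–46 µM final); confirmatory at 11-point dilutions.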
# [8] = qHTS of pediatric cancer cell lines to identify multiple opportunities for drug repurposing: Confirmatory screen for NB1643 cells (AID 1347109); note: nearly all actives have a fitted effect of over 45% in size
# Method in brief: as §1
# [9] = qHTS of pediatric cancer cell lines to identify multiple opportunities for drug repurposing: Confirmatory screen for DAOY cells (AID 1347114); note: nearly all actives have a fitted effect of over 65% in size
# Method in brief: (§2)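 Viability measured as metabolically active cells via CellTiter-Glo luminescence following 48 hours of compound exposure, 11-point dilutions in confirmatory testing. 500-1,000 cells/well plated 5 hours before dosing; controls were DMSO and 2.3 µM bortezomib.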
# [10] = qHTS of pediatric cancer cell lines to identify multiple opportunities for drug repurposing: Confirmatory screen for SJ-GBM2 cells (AID 1347116); note: nearly all actives have a fitted effect of over 60% in size
# Method in brief: as §2
# Potency is the fitted concentration of half-maximal effect.
Compound,Potency [1],Potency [2],Potency [3],Potency [4],Potency [5],Potency [6],Potency [7],Potency [8],Potency [9],Potency [10]
C=C(C)[C@H]1Cc2c(ccc3c2O[C@@H]2COc4cc(OC)c(OC)cc4[C@@H]2C3=O)O1,3.69 µM (active),1.65 µM (active),2.61 µM (active),1.17 µM (active),0.293 µM (active),2.61 µM (active),0.329 µM (active),–,–,–
Cc1sc2c(c1C)C(c1ccc(Cl)cc1)=N[C@@H](CC(=O)OC(C)(C)C)c1nnc(C)n1-2,inactive,–,–,–,–,1.31 µM (active),0.827 µM (active),1.31 µM (active),inactive,inactive
Cn1c(CCCC(=O)O)nc2cc(N(CCCl)CCCl)ccc21,–,3.69 µM (active),inactive,inactive,13.1 µM (active),–,4.65 µM (active),16.5 µM (active),–,inactive
O=c1[nH]c2ccccc2n1CCCN1CCC(n2c(=O)[nH]c3cc(Cl)ccc32)CC1,26.1 µM (active),5.22 µM (active),–,9.27 µM (active),16.5 µM (active),8.27 µM (active),3.29 µM (active),7.37 µM (active),23.3 µM (active),13.1 µM (active)
C[C@@H]1[C@@H](CC(C[C@H]2O[C@@H]3O[C@]4(C)CC[C@@H]5[C@H](C)CC[C@@H]([C@H]2C)[C@@]35OO4)C[S+](=O)([O-])c2ccc(COC(=O)N(C)C)cc2)O[C@@H]2O[C@]3(C)CC[C@H]4[C@H](C)CC[C@@H]1[C@@]24OO3 (stereo not given in full),–,0.293 µM (active),0.657 µM (active),1.04 µM (active),0.928 µM (active),0.233 µM (active),0.585 µM (active),0.414 µM (active),1.04 µM (active),1.65 µM (active)
COC[C@@H](NC(C)=O)C(=O)NCc1ccccc1,inactive,–,inactive,inactive,inactive,inactive,–,inactive,–,–
CC(C)CC(N(C)C)C1(c2ccc(Cl)cc2)CCC1 (stereo not given),–,–,–,–,inactive,–,23.3 µM (active),–,inactive,–
Cn1cc(C2=C(c3cn(C4CCN(Cc5ccccn5)CC4)c4ccccc34)C(=O)NC2=O)c2ccccc21,–,–,inactive,–,–,–,–,–,–,–
O=P1(NCCCl)OCCCN1CCCl (stereo not given),inactive,inactive,inactive,inactive,inactive,inactive,inactive,inactive,inactive,inactive
C[C@@H]1[C@@H](C(=O)C[C@H]2O[C@@H]3O[C@]4(C)CC[C@@H]5[C@H](C)CC[C@@H]([C@H]2C)[C@@]35OO4)O[C@@H]2O[C@]3(C)CC[C@H]4[C@H](C)CC[C@@H]1[C@@]24OO3,6.57 µM (active),2.93 µM (active),14.7 µM (active),–,–,1.65 µM (active),9.27 µM (active),–,inactive,–
N[C@@H](Cc1ccc(N(CCCl)CCCl)cc1)C(=O)O,16.5 µM (active),2.61 µM (active),–,5.22 µM (active),5.85 µM (active),–,9.27 µM (active),6.57 µM (active),23.3 µM (active),20.8 µM (active)
C[C@@H]1O[C@@H](O[C@H]2C[C@@H](O)[C@]3(CO)[C@H]4[C@H](O)C[C@]5(C)[C@@H](C6=CC(=O)OC6)CC[C@]5(O)[C@@H]4CC[C@]3(O)C2)[C@H](O)[C@H](O)[C@H]1O,329 nM (active) and 282 nM (active),131 nM (active) and 293 nM (active),131 nM (active) and 147 nM (active),329 nM (active) and 414 nM (active),–,65.7 nM (active) and 92.8 nM (active),92.8 nM (active) and 165 nM (active),369 nM (active) and 585 nM (active),73.7 nM (active) and 56.2 nM (active),0.261 µM (active)
C[C@H]1O[C@@H](O[C@H]2[C@@H](O)C[C@H](O[C@H]3[C@@H](O)C[C@H](O[C@H]4CC[C@@]5(C)[C@H](CC[C@@H]6[C@@H]5CC[C@]5(C)[C@@H](C7=CC(=O)OC7)CC[C@]65O)C4)O[C@@H]3C)O[C@@H]2C)C[C@H](O)[C@@H]1O,0.465 µM (active),0.131 µM (active),0.185 µM (active),0.233 µM (active),–,0.0585 µM (active),0.0827 µM (active),0.329 µM (active),0.0657 µM (active),0.233 µM (active)
